Reference: PubChem BioAssay (NCI)
This is part of a sample that, as a whole, favours compounds with a hit. Of some 83,000 tested, about 20% had one in any assay.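 Testing used 96-well plates and a 48-hour single-concentration exposure. Example: -40 means 40% of the starting cells died.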 Unmarked numbers belong to inactive results. Calls of active or inactive are those of the source. Rule for the calls: active = growth percent below 10; inactive = the rest.

These molecules were tested on T-47D breast (assay: NCI-60 one-dose screen, 48 h (100 = growth as untreated, 0 = no growth, -100 = all killed)). Conditions: 10 µM unless noted.

| Structure (SMILES) | growth |
| --- | --- |
| COC(=O)[C@@H](Cc1c[nH]c2ccccc12)NC(=O)CCCCOc1cc(O)c2c(=O)cc(-c3ccccc3)oc2c1 | 59.7% |
| CCOC(=O)c1cnc2c(-c3ccc(Cl)c(Cl)c3)cnn2c1 | 86.2% |
| O=C(Nc1cccc(Cl)c1)Nc1nc2cc([N+](=O)[O-])ccc2o1 | 15.4% |
| CCOP(=O)(OCC)OC[C@]12CCC(C)(C)CC1C1=CC[C@@H]3[C@@]4(C)CCCNC(C)(C)[C@@H]4CC[C@@]3(C)[C@]1(C)CC2 (stereo partly drawn) | 79.2% |
| CS(=O)(=O)c1ccc(/C(=N/N=C(N)N)c2ccc(Cl)cc2)cc1 | 89% |
| O=c1nc(Nc2ccc([N+](=O)[O-])cc2O)sc2ccccc12 | 31.1% |
| O=C1C(SCc2ccccc2)=C(Cl)CN1c1ccc(Cl)cc1 | 50.4% |
| CCCC/C(=C\c1ccc(O)c(O)c1)C(=O)NC(Cc1ccccc1)C(=O)C(=O)NCCc1ccc(OC)cc1 (stereo not drawn) | 94.9% |
| COc1ccc(-c2cc(-c3ccc(N4CCOCC4)cc3)n3c(n2)nc2ccccc23)cc1OC | 81% |
| C#C[C@]1(O)CC[C@H]2[C@@H]3CC=C4c5sc(Nc6ccc(C)cn6)nc5CC[C@]4(C)[C@H]3CC[C@@]21C | 18.9% |
| CS(=O)(=O)c1ccc(/C(=N/N=C(N)N)c2ccc(F)cc2)cc1 | 94.4% |
| CC(=O)Nc1ccccc1-c1nc2ccccc2s1 | 99.3% |
| COc1ccc(/C=N/NC(=O)c2c(N)nn(C)c2Nc2ccccc2)cc1Oc1ccccc1 | 78.1% |
| C=C(C)[C@@H]1CC[C@]2(COP(=O)(OCC)OCC)CC[C@]3(C)[C@H](CC[C@@H]4[C@@]5(C)CC[C@H](OP(=O)(OCC)OCC)C(C)(C)[C@@H]5CC[C@]43C)[C@@H]12 | 20.8% |
| N#Cc1c(-c2cccs2)cc(-c2cnccn2)nc1SCC(=O)N/N=C/c1ccccc1 | 25.6% |
| COc1cccc2c1[C@H](OC)[C@]13O[C@@]1(C2=O)[C@H](O)[C@H](C)[C@@](O)(C(=O)[C@@H]1O[C@H]1C)[C@@H]3O | -11.8% (active) |
| C#CCN(C)CCCOc1ccc(NCc2ccc(C(=O)NO)cc2)cc1Cl | 0.446% (active) |
| CCN(CC)c1ccc(/C=N/NC(=O)c2ccc(NS(C)(=O)=O)cc2)cc1 | 27.4% |
| COc1ccc2c(c1)c(-c1nnc(N)nc1-c1c[nH]c3ccc(F)cc13)cn2C | 46.5% |
| Cc1ccc(S(=O)(=O)NCCCNc2nccc(-c3[nH]c(-c4ccccc4)nc3-c3ccc(F)c(O)c3)n2)cc1 | 71.1% |

| Structure (SMILES) | growth |
| --- | --- |
| COc1ccc(-c2c(C(N)=O)c(N)n(Cc3nc4ccccc4[nH]3)c(=O)c2C#N)c(OC)c1 | 89.6% |
| Brc1ccc2[nH]cc(-c3nn4cc(-c5nccs5)nc4s3)c2c1 | 29.7% |
| CNc1sc(S(=O)(=O)NC)nc1S(=O)(=O)c1ccc(C)cc1 | 93.5% |
| COc1ccc(C(=NNS(=O)(=O)c2ccc(C)cc2)c2ccccc2)cc1OC | 90% |
| N#Cc1c(-c2cccs2)cc(-c2cnccn2)nc1SCC(=O)N/N=C/c1ccncc1 | 101% |
| Cc1ncn(-c2ccc(/C=N/Nc3ccnc4cc(Cl)ccc34)cc2)c1C | -61.6% (active) |
| C#Cc1nc(/C=C/C(=O)NO)cs1 | 67.9% |
| CCS(=O)(=O)Nc1ccc(C(=O)CC2(O)C(=O)Nc3ccccc32)cc1 (stereo not drawn) | 89.1% |
| C1=CC(c2nn3c(-c4ccccc4)nnc3s2)=Cc2ccccc2O1 | 19.7% |
| Cc1[nH]c(C(=O)Nc2ccc(C(N)=O)cc2N2CCOC(C)C2)c(Cl)c1Cl (stereo not drawn) | 83% |
| O=C(/C=C/c1ccccc1)c1cccc(O)c1 | 97.8% |
| COC(=O)CCCNCCCn1ccc2cc(NCc3cccc(-c4ccccc4)c3C)ccc21 | 58% |
| C/C(=N\NC(=O)/C=C/CC(=O)O)c1nnn(-c2ccc([N+](=O)[O-])cc2)c1C | 98.9% |
| O=C(/C=C/c1ccc(F)cc1)Nc1cccc2cccnc12 | 32.8% |
| CC(C)NC(=O)c1cc(-c2ccc(NC(=O)Nc3ccc(F)cc3)cc2)nc2cccnc12 | 97.8% |
| O=C(/C=C/c1cccc(C(F)(F)F)c1)Nc1cccc(C(F)(F)F)c1 | -6.89% (active) |
| Clc1ccc(CSc2nnc(-c3ccc(Cl)cc3)n2-c2ccccc2)cc1 | 80.9% |
| COc1ccc(/C=N/N=C(/c2ccccc2)c2ccc3nc(-c4ccc(Cl)cc4)[nH]c3c2)cc1 | 63.5% |
| N#Cc1cnc2ccc(-c3cnc4n[nH]nc4c3)cc2c1N1CCc2cc(F)c(Cl)cc21 | 1.2% (active) |

The molecules below were run on BT-549 breast in the same assay as above. Conditions: 10 µM unless noted.

| Structure (SMILES) | growth |
| --- | --- |
| COC(=O)[C@@H](Cc1c[nH]c2ccccc12)NC(=O)CCCCOc1cc(O)c2c(=O)cc(-c3ccccc3)oc2c1 | 90.7% |
| CCOC(=O)c1cnc2c(-c3ccc(Cl)c(Cl)c3)cnn2c1 | 26.5% |
| O=C(Nc1cccc(Cl)c1)Nc1nc2cc([N+](=O)[O-])ccc2o1 | 67.1% |
| CCOP(=O)(OCC)OC[C@]12CCC(C)(C)CC1C1=CC[C@@H]3[C@@]4(C)CCCNC(C)(C)[C@@H]4CC[C@@]3(C)[C@]1(C)CC2 (stereo partly drawn) | 104% |
| CS(=O)(=O)c1ccc(/C(=N/N=C(N)N)c2ccc(Cl)cc2)cc1 | 85% |
| O=c1nc(Nc2ccc([N+](=O)[O-])cc2O)sc2ccccc12 | 50.6% |
| O=C1C(SCc2ccccc2)=C(Cl)CN1c1ccc(Cl)cc1 | 109% |
| CCCC/C(=C\c1ccc(O)c(O)c1)C(=O)NC(Cc1ccccc1)C(=O)C(=O)NCCc1ccc(OC)cc1 (stereo not drawn) | 84.1% |
| COc1ccc(-c2cc(-c3ccc(N4CCOCC4)cc3)n3c(n2)nc2ccccc23)cc1OC | 82.3% |
| C#C[C@]1(O)CC[C@H]2[C@@H]3CC=C4c5sc(Nc6ccc(C)cn6)nc5CC[C@]4(C)[C@H]3CC[C@@]21C | -12.7% (active) |
| CS(=O)(=O)c1ccc(/C(=N/N=C(N)N)c2ccc(F)cc2)cc1 | 98% |
| CC(=O)Nc1ccccc1-c1nc2ccccc2s1 | 102% |
| COc1ccc(/C=N/NC(=O)c2c(N)nn(C)c2Nc2ccccc2)cc1Oc1ccccc1 | 94.1% |
| C=C(C)[C@@H]1CC[C@]2(COP(=O)(OCC)OCC)CC[C@]3(C)[C@H](CC[C@@H]4[C@@]5(C)CC[C@H](OP(=O)(OCC)OCC)C(C)(C)[C@@H]5CC[C@]43C)[C@@H]12 | 65% |
| N#Cc1c(-c2cccs2)cc(-c2cnccn2)nc1SCC(=O)N/N=C/c1ccccc1 | 14.8% |
| COc1cccc2c1[C@H](OC)[C@]13O[C@@]1(C2=O)[C@H](O)[C@H](C)[C@@](O)(C(=O)[C@@H]1O[C@H]1C)[C@@H]3O | -39.6% (active) |
| C#CCN(C)CCCOc1ccc(NCc2ccc(C(=O)NO)cc2)cc1Cl | 75.4% |
| CCN(CC)c1ccc(/C=N/NC(=O)c2ccc(NS(C)(=O)=O)cc2)cc1 | 28.4% |
| COc1ccc2c(c1)c(-c1nnc(N)nc1-c1c[nH]c3ccc(F)cc13)cn2C | 53.5% |
| Cc1ccc(S(=O)(=O)NCCCNc2nccc(-c3[nH]c(-c4ccccc4)nc3-c3ccc(F)c(O)c3)n2)cc1 | 93.1% |

| Structure (SMILES) | growth |
| --- | --- |
| COc1ccc(-c2c(C(N)=O)c(N)n(Cc3nc4ccccc4[nH]3)c(=O)c2C#N)c(OC)c1 | 105% |
| Brc1ccc2[nH]cc(-c3nn4cc(-c5nccs5)nc4s3)c2c1 | 62.6% |
| CNc1sc(S(=O)(=O)NC)nc1S(=O)(=O)c1ccc(C)cc1 | 99.5% |
| COc1ccc(C(=NNS(=O)(=O)c2ccc(C)cc2)c2ccccc2)cc1OC | 112% |
| N#Cc1c(-c2cccs2)cc(-c2cnccn2)nc1SCC(=O)N/N=C/c1ccncc1 | 113% |
| Cc1ncn(-c2ccc(/C=N/Nc3ccnc4cc(Cl)ccc34)cc2)c1C | -93.7% (active) |
| C#Cc1nc(/C=C/C(=O)NO)cs1 | 101% |
| CCS(=O)(=O)Nc1ccc(C(=O)CC2(O)C(=O)Nc3ccccc32)cc1 (stereo not drawn) | 116% |
| C1=CC(c2nn3c(-c4ccccc4)nnc3s2)=Cc2ccccc2O1 | 77.9% |
| Cc1[nH]c(C(=O)Nc2ccc(C(N)=O)cc2N2CCOC(C)C2)c(Cl)c1Cl (stereo not drawn) | 98.3% |
| O=C(/C=C/c1ccccc1)c1cccc(O)c1 | 95.4% |
| COC(=O)CCCNCCCn1ccc2cc(NCc3cccc(-c4ccccc4)c3C)ccc21 | 90.2% |
| C/C(=N\NC(=O)/C=C/CC(=O)O)c1nnn(-c2ccc([N+](=O)[O-])cc2)c1C | 103% |
| O=C(/C=C/c1ccc(F)cc1)Nc1cccc2cccnc12 | 115% |
| CC(C)NC(=O)c1cc(-c2ccc(NC(=O)Nc3ccc(F)cc3)cc2)nc2cccnc12 | 104% |
| O=C(/C=C/c1cccc(C(F)(F)F)c1)Nc1cccc(C(F)(F)F)c1 | 118% |
| Clc1ccc(CSc2nnc(-c3ccc(Cl)cc3)n2-c2ccccc2)cc1 | 58.6% |
| COc1ccc(/C=N/N=C(/c2ccccc2)c2ccc3nc(-c4ccc(Cl)cc4)[nH]c3c2)cc1 | 85.7% |
| N#Cc1cnc2ccc(-c3cnc4n[nH]nc4c3)cc2c1N1CCc2cc(F)c(Cl)cc21 | 3.78% (active) |
